{
  "source": "the supplement of paper PMC8728848",
  "assay_in_all_cases": "glycan array binding signal (z-score within array); higher = stronger binding",
  "conditions_in_all_cases": "glycan notation: IUPAC condensed, linker removed",
  "key": {"[1]": {"biological_target": "Fuc(a1-2)Gal(b1-3)[Fuc(a1-4)]GlcNAc", "how_it_was_run": "(§1)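 Arrays were curated from the Consortium for Functional Glycomics database, 3228 in total, and kept only where the protein sequence was available. Binding is expressed as a within-array Z-score. This score was averaged across arrays of the same protein sequence at different concentrations or buffers and across linkers, and negative values can be read as non-binding.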"}, "[2]": {"biological_target": "Fuc(a1-2)Gal(b1-3)[Fuc(a1-4)]GlcNAc(b1-3)[Fuc(a1-3)[Gal(b1-4)]GlcNAc(b1-6)]Gal(b1-4)Glc", "how_it_was_run": "as §1"}, "[3]": {"biological_target": "Fuc(a1-2)Gal(b1-4)Fuc(a1-3)]GlcNAc(b1-2)Man(a1-3)[Fuc(a1-2)Gal(b1-4)[Fuc(a1-3)]GlcNAc(b1-2)Man(a1-6)]Man(b1-4)GlcNAc(b1-4)GlcNAc", "how_it_was_run": "as §1"}, "Fuc(a1-2)Gal(b1-4)GlcNAc": {"biological_target": "Fuc(a1-2)Gal(b1-4)GlcNAc", "how_it_was_run": "as §1"}, "[4]": {"biological_target": "Fuc(a1-2)Gal(b1-4)GlcNAc(b1-6)GalNAc", "how_it_was_run": "as §1"}, "[5]": {"biological_target": "Fuc(a1-2)Gal(b1-4)[Fuc(a1-3)]GlcNAc(b1-3)GalNAc", "how_it_was_run": "as §1"}, "[6]": {"biological_target": "Fuc(a1-2)Gal6S(b1-3)GlcNAc6S", "how_it_was_run": "as §1"}, "[7]": {"biological_target": "Fuc(a1-2)[Gal(a1-3)]Gal(b1-3)GlcNAc", "how_it_was_run": "as §1"}, "[8]": {"biological_target": "Fuc(a1-2)[Gal(a1-3)]Gal(b1-4)[Fuc(a1-3)]Glc", "how_it_was_run": "as §1"}, "[9]": {"biological_target": "Fuc(a1-2)[GalNAc(a1-3)]Gal(b1-3)GalNAc(b1-3)Gal(a1-4)Gal(b1-4)Glc", "how_it_was_run": "as §1"}, "[10]": {"biological_target": "Fuc(a1-2)[GalNAc(a1-3)]Gal(b1-4)GlcNAc(b1-2)Man(a1-3)[Fuc(a1-2)[GalNAc(a1-3)]Gal(b1-4)GlcNAc(b1-2)Man(a1-6)]Man(b1-4)GlcNAc(b1-4)[Fuc(a1-6)]GlcNAc", "how_it_was_run": "as §1"}, "[11]": {"biological_target": "Fuc(a1-2)[GalNAc(a1-3)]Gal(b1-4)GlcNAc(b1-3)Gal(b1-4)GlcNAc", "how_it_was_run": "as §1"}, "[12]": {"biological_target": "Fuc(a1-2)[GalNAc(a1-3)]Gal(b1-4)[Fuc(a1-3)]GlcNAc(b1-3)GalNAc", "how_it_was_run": "as §1"}, "[13]": {"biological_target": "Fuc(a1-3)[Gal(b1-4)]GlcNAc(b1-2)Man", "how_it_was_run": "as §1"}, "[14]": {"biological_target": "Fuc(a1-3)[Gal(b1-4)]GlcNAc(b1-3)GalNAc", "how_it_was_run": "as §1"}, "[15]": {"biological_target": "Fuc(a1-3)[Gal(b1-4)]GlcNAc(b1-6)GalNAc", "how_it_was_run": "as §1"}, "[16]": {"biological_target": "Gal(a1-3)Gal(b1-3)[Fuc(a1-4)]GlcNAc(b1-2)Man(a1-3)[Gal(a1-3)Gal(b1-3)[Fuc(a1-4)]GlcNAc(b1-2)Man(a1-6)]Man(b1-4)GlcNAc(b1-4)GlcNAc", "how_it_was_run": "as §1"}, "Gal(a1-4)GlcNAc": {"biological_target": "Gal(a1-4)GlcNAc", "how_it_was_run": "as §1"}, "[17]": {"biological_target": "Gal(b1-3)[Neu5Ac(a2-6)]GlcNAc(b1-4)Gal(b1-4)Glc", "how_it_was_run": "as §1"}, "Gal(b1-4)Glc6S": {"biological_target": "Gal(b1-4)Glc6S", "how_it_was_run": "as §1"}, "[18]": {"biological_target": "Gal(b1-4)GlcNAc(b1-3)Gal(b1-3)GalNAc", "how_it_was_run": "as §1"}, "[19]": {"biological_target": "Gal(b1-4)GlcNAc(b1-3)Gal(b1-3)GlcNAc", "how_it_was_run": "as §1"}, "[20]": {"biological_target": "Gal(b1-4)GlcNAc(b1-3)Gal(b1-4)GlcNAc", "how_it_was_run": "as §1"}, "[21]": {"biological_target": "Gal(b1-4)GlcNAc(b1-3)GalNAc", "how_it_was_run": "as §1"}, "[22]": {"biological_target": "Gal(b1-4)GlcNAc(b1-3)[Fuc(a1-3)GlcNAc(b1-6)]Gal(b1-4)Glc", "how_it_was_run": "as §1"}, "[23]": {"biological_target": "Gal(b1-4)GlcNAc(b1-3)[GlcNAc(b1-6)]Gal(b1-4)GlcNAc", "how_it_was_run": "as §1"}, "Gal3S(b1-3)GlcNAc": {"biological_target": "Gal3S(b1-3)GlcNAc", "how_it_was_run": "as §1"}, "[24]": {"biological_target": "Gal3S(b1-3)[Fuc(a1-4)]GlcNAc", "how_it_was_run": "as §1"}, "Gal3S6S(b1-4)GlcNAc6S": {"biological_target": "Gal3S6S(b1-4)GlcNAc6S", "how_it_was_run": "as §1"}, "Gal4S(b1-4)GlcNAc": {"biological_target": "Gal4S(b1-4)GlcNAc", "how_it_was_run": "as §1"}},
  "note": "Only a selection was taken, and the strongest signals are over-represented in it overall.",
  "data": [
    {"binder": "Epa2 (Candida glabrata) (protein) MGSSHHHHHHSSGLVPRGSHMASSKDPTSFPMGCSPQVLKTQPGLAVKLYSYGHPVPGCAYNTYQYPDFPRSGYKKERKLADITGVNGRIDIDLKPNDPCRVLSGNLPSNYNYQNTLTYTNFTMILYGYFQPKVTGYHTFNLEADDLLFMNLGAGNAFDCCRAESTLDNFGNYQSYSIWGTDKATADLTVFLVSGIYYPIRLFYVNRDNNAVLDFSFSTEFNKEIIHDFTSYFFSASDEEQCPGNI", "values": [
      {"measurement": "glycan array binding signal (z-score)", "setting": "[1]", "result": 0.672},
      {"measurement": "glycan array binding signal (z-score)", "setting": "[2]", "result": 0.365},
      {"measurement": "glycan array binding signal (z-score)", "setting": "[3]", "result": 0.533},
      {"measurement": "glycan array binding signal (z-score)", "setting": "Fuc(a1-2)Gal(b1-4)GlcNAc", "result": -0.046},
      {"measurement": "glycan array binding signal (z-score)", "setting": "[4]", "result": 2.02},
      {"measurement": "glycan array binding signal (z-score)", "setting": "[5]", "result": 4.06},
      {"measurement": "glycan array binding signal (z-score)", "setting": "[6]", "result": 1.81},
      {"measurement": "glycan array binding signal (z-score)", "setting": "[7]", "result": -0.553},
      {"measurement": "glycan array binding signal (z-score)", "setting": "[8]", "result": -0.56},
      {"measurement": "glycan array binding signal (z-score)", "setting": "[9]", "result": -0.252},
      {"measurement": "glycan array binding signal (z-score)", "setting": "[10]", "result": -0.26},
      {"measurement": "glycan array binding signal (z-score)", "setting": "[11]", "result": -0.172},
      {"measurement": "glycan array binding signal (z-score)", "setting": "[12]", "result": 4.26},
      {"measurement": "glycan array binding signal (z-score)", "setting": "[13]", "result": -1.15},
      {"measurement": "glycan array binding signal (z-score)", "setting": "[14]", "result": 0.659},
      {"measurement": "glycan array binding signal (z-score)", "setting": "[15]", "result": 2.23},
      {"measurement": "glycan array binding signal (z-score)", "setting": "[16]", "result": -0.479},
      {"measurement": "glycan array binding signal (z-score)", "setting": "Gal(a1-4)GlcNAc", "result": 2.5},
      {"measurement": "glycan array binding signal (z-score)", "setting": "[17]", "result": 0.015},
      {"measurement": "glycan array binding signal (z-score)", "setting": "Gal(b1-4)Glc6S", "result": -0.198},
      {"measurement": "glycan array binding signal (z-score)", "setting": "[18]", "result": 0.503},
      {"measurement": "glycan array binding signal (z-score)", "setting": "[19]", "result": -0.725},
      {"measurement": "glycan array binding signal (z-score)", "setting": "[20]", "result": -0.158},
      {"measurement": "glycan array binding signal (z-score)", "setting": "[21]", "result": -0.071},
      {"measurement": "glycan array binding signal (z-score)", "setting": "[22]", "result": 0.111},
      {"measurement": "glycan array binding signal (z-score)", "setting": "[23]", "result": -1.09},
      {"measurement": "glycan array binding signal (z-score)", "setting": "Gal3S(b1-3)GlcNAc", "result": -0.16},
      {"measurement": "glycan array binding signal (z-score)", "setting": "[24]", "result": 0.641},
      {"measurement": "glycan array binding signal (z-score)", "setting": "Gal3S6S(b1-4)GlcNAc6S", "result": 2.14},
      {"measurement": "glycan array binding signal (z-score)", "setting": "Gal4S(b1-4)GlcNAc", "result": -0.316}
    ]}
  ]
}
